The results in this text go back to the supplement of paper PMC3724861.

The full list was thinned out, with hits kept by preference. The hit rate among all sequences tested is not known here. Values without a mark were called inactive. A value given as a limit tells only on which side of the number the result lay.

The test concerns T1, Caupolican (Caup) homeodomain DNA-binding domain.
T1 sequence: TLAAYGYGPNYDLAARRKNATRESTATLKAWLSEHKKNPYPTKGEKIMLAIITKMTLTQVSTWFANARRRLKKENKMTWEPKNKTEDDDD
Put plainly: PBM E-score (8-mer, recovered from the published 9-mer minima) (E-score (dimensionless, -0.5 to 0.5)); Drosophila protein; higher = stronger relative binding preference, active = 0.31 or more. Summed up: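 Caup's homeodomain DNA-binding domain (residues 214-303) was made by in vitro transcription and translation and applied at 100 nM to custom-designed protein binding microarrays. Each value is an enrichment score that gives relative binding preference for a short DNA word, with higher meaning stronger. The 8-mer values were recovered from published 9-mer scores, each of which was the minimum of its two constituent 8-mer scores. A cutoff of 0.31 marks candidate sites.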
For AACGCAGA, the “PBM E-score” value was -0.0244. With AACATGTA, the “PBM E-score” value is ≥ 0.48 (active). On to ATACATCG, for which the “PBM E-score” value was 0.273. The same measure for GTGATGTA: ≥ 0.383 (active); for CGTAGACA: 0.122.

On to CCAGTGGA, for which the “PBM E-score” value is -0.117. For the sequence AGCATACA, the “PBM E-score” value is 0.202. Consider AGTACATG, for which the “PBM E-score” value is 0.45 (active). With GTCATGGA, the “PBM E-score” value was -0.0262. Turning to GTTGTAGA, the “PBM E-score” value is 0.291.

For the sequence ATTACAAG, the “PBM E-score” value is ≥ 0.427 (active).

As to CTCGACTC, the “PBM E-score” value was -0.0783. As for ATTGTTAA, the “PBM E-score” value was 0.21.

In the case of CAGTACAA, the “PBM E-score” value was 0.304. On to CCATGTCC, for which the “PBM E-score” value is 0.292. AGCATGGG: the “PBM E-score” value is -0.0663. Consider CGATGTGC, for which the “PBM E-score” value is -0.0367. For AACTGTAA, the “PBM E-score” value was 0.197. With CACATCTC the figure was -0.00827. Consider ACAATGGC, for which the “PBM E-score” value is 0.0838. With AGTTCTAT the figure was 0.0299; with AGGTAATA, 0.0994; with CTTGTACA, 0.44 (active).

AGGTACAG: the “PBM E-score” value was 0.146. For the sequence CATGTGTC, the “PBM E-score” value is 0.245. The same measure for CGATTACG: 0.101; for AGGGTTGG: -0.0294. On to CCCACAGG, for which the “PBM E-score” value is -0.142. For the sequence TCTCGAGA, the “PBM E-score” value was 0.0237. Consider CGACAAGC, for which the “PBM E-score” value was 0.224. For the sequence GTTAGTGA, the “PBM E-score” value is 0.152. Take ACAAGCAT: the “PBM E-score” value was 0.377 (active). Regarding AGGTCATG, the “PBM E-score” value is 0.0878. Take CCTATGTC: the “PBM E-score” value was 0.176.

Take GAGTTTGA: the “PBM E-score” value is 0.0834. Regarding AGTCACAG, the “PBM E-score” value is 0.0714.

Consider CATGTCCA, for which the “PBM E-score” value is 0.384 (active). Take CAGGTACA: the “PBM E-score” value was 0.298. As to ACTTGTTC, the “PBM E-score” value is 0.33 (active). As to CTCTTGTA, the “PBM E-score” value is 0.299. The same measure for ACATGCTC: 0.334 (active); for GGACACAA: 0.204; for ATGTTTAG: 0.284.

CAAACACA: the “PBM E-score” value was 0.265. With GGATGCTA the figure was -0.0509.

As for CTATACAA, the “PBM E-score” value is 0.249. As to AGAGGATA, the “PBM E-score” value is 0.0175. For the sequence AGATCCCT, the “PBM E-score” value was -0.128. CATTGTAC: the “PBM E-score” value was 0.323 (active). In the case of AGACCCAA, the “PBM E-score” value is -0.131. With ACAAACCT the figure was 0.0926; with ACAAGATC, 0.258; with AGATCATC, 0.12. On to CTATTGGA, for which the “PBM E-score” value is 0.00708. The same measure for GGTGGTTA: 0.0166. On to GAACATCC, for which the “PBM E-score” value is 0.295. For GTCAATCA, the “PBM E-score” value is 0.0914. Turning to CCCATGTA, the “PBM E-score” value was 0.326 (active). For the sequence GTTGTTGA, the “PBM E-score” value was 0.321 (active).

For CGTGCTGA, the “PBM E-score” value was 0.0459.

Regarding ACTATGTG, the “PBM E-score” value was 0.131. As to CGCAGGTA, the “PBM E-score” value is -0.0146. As for CAGCCTGG, the “PBM E-score” value was -0.164.

As for GTGTTTTA, the “PBM E-score” value was 0.213.

As to CTGTCAAC, the “PBM E-score” value was 0.186. In the case of TAACTTCA, the “PBM E-score” value was 0.137. In the case of CCCCTTGA, the “PBM E-score” value was -0.156. With ATGTTCGA the figure was 0.34 (active); with GTACTAAA, 0.229. With AATATGTA the figure was 0.328 (active); with CATGTACC, 0.416 (active). ATTTACAG: the “PBM E-score” value is 0.137. For the sequence ACATGAAG, the “PBM E-score” value was 0.293. Take AATGTTAC: the “PBM E-score” value was 0.277. CTTCAGTC: the “PBM E-score” value is -0.0898. As for TGTGTAAA, the “PBM E-score” value was 0.318 (active).

For AAAACACT, the “PBM E-score” value was 0.0862. In the case of ACGAACAA, the “PBM E-score” value was 0.298. With CTTGTCCC, the “PBM E-score” value was 0.186. Turning to CGACGGAC, the “PBM E-score” value was 0.00364. Regarding TGGTACAA, the “PBM E-score” value was 0.358 (active). Regarding CGAACGTC, the “PBM E-score” value is -0.121.

ATGTGTAA: the “PBM E-score” value was 0.332 (active).

ACCAGTGC: the “PBM E-score” value is -0.019. CCCGAATC: the “PBM E-score” value is -0.201.

On to ACCCCGAA, for which the “PBM E-score” value is -0.106.

For GAGTTACA, the “PBM E-score” value was 0.215.

For the sequence CACATGTA, the “PBM E-score” value is 0.42 (active). Regarding CATATTTA, the “PBM E-score” value is 0.178. In the case of ACCGTGGA, the “PBM E-score” value is -0.107. Take TATTCTCA: the “PBM E-score” value was 0.0911.

In the case of ACTTACAC, the “PBM E-score” value is 0.245.

Regarding CGCAATAC, the “PBM E-score” value is 0.0451.

Consider GAGCATGA, for which the “PBM E-score” value was 0.0786. With TCCAGTCA the figure was -0.102.

Turning to GTAGGCAC, the “PBM E-score” value was -0.096. ACACAATA: the “PBM E-score” value is 0.31 (active). For the sequence GATCGGAA, the “PBM E-score” value is 0.052. For ACATGGCA, the “PBM E-score” value was 0.307. For the sequence AATGTAGC, the “PBM E-score” value was 0.0881. For CCGACGCG, the “PBM E-score” value was -0.167.

As for CTAGGACA, the “PBM E-score” value was 0.241. Take CTTTAGTC: the “PBM E-score” value was -0.0734. Take ATTGTCAC: the “PBM E-score” value is 0.224. The same measure for CCAGTTCC: -0.2. Take TCCACACA: the “PBM E-score” value is 0.0566. The same measure for ACCTTAAA: -0.0366. Take GGTAAACA: the “PBM E-score” value was 0.213. In the case of AGTTACAT, the “PBM E-score” value was 0.319 (active).

ACACAATG: the “PBM E-score” value is 0.273.

For AGCGACAA, the “PBM E-score” value was 0.228.

CTTACAAG: the “PBM E-score” value was 0.343 (active). Regarding AGCGACAC, the “PBM E-score” value was 0.188. In the case of CATGTAGA, the “PBM E-score” value is 0.391 (active). On to AAGCACCG, for which the “PBM E-score” value is -0.0685. Regarding CAAGGCGA, the “PBM E-score” value was -0.0101. With AATCATGA, the “PBM E-score” value is 0.164. The same measure for CCAACATC: 0.113. For AACAAACT, the “PBM E-score” value is 0.23. Take CAGGCCTC: the “PBM E-score” value is -0.158.

As for AGATCGGC, the “PBM E-score” value was -0.152. As to TACATCAA, the “PBM E-score” value was 0.331 (active).

In the case of CGCACAAC, the “PBM E-score” value is 0.0805. CTGTTCAA: the “PBM E-score” value was 0.0792.

Regarding GAATGTCA, the “PBM E-score” value is 0.169. For the sequence ATAGACAC, the “PBM E-score” value was 0.259.

For the sequence CTATTGTC, the “PBM E-score” value is 0.0455. Turning to GCCCGTAC, the “PBM E-score” value was -0.0447. Consider ACCTGTAT, for which the “PBM E-score” value was 0.222.

As to AAAACAGT, the “PBM E-score” value was 0.11. On to ATGCTCGC, for which the “PBM E-score” value was -0.0878. As for ACCGACTA, the “PBM E-score” value was 0.0195. Take CACATGCG: the “PBM E-score” value was 0.023. For GCAGGTTA, the “PBM E-score” value was -0.0457. With ATCGTACG the figure was 0.133; with CATGTACG, 0.409 (active).

Turning to AGATTTGA, the “PBM E-score” value was 0.0967. In the case of CGTCTATC, the “PBM E-score” value was 0.0194. The same measure for CTGCTAGC: -0.102; for CACTTCCG: -0.121. Consider GATACATA, for which the “PBM E-score” value was 0.321 (active). In the case of TAAGTAGA, the “PBM E-score” value is 0.11. With GGTACAAC the figure was 0.32 (active); with AGCAAGAC, 0.0516; with ATATGAAT, 0.107.
